Hit rate of the full screen: of about 290,000 compounds, about 3,000 (1%) were called active. This excerpt belongs to a sample that is enriched for actives. A number with no mark means an inactive call. Rule as the data show it: active = inhibition mostly above about 36% (no sharp cut-off); inactive = mostly below about 34%.

This experiment can be described thus: NOD1 signaling inhibitors, primary screen, cell-based, luminescence, uHTS (AID 1578).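 Also: HEK-293T reporter cells stimulated with the NOD1 agonist gamma-tri-DAP.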 Particulars: NOD1-driven NF-kB luciferase reporter cells, at 4 µM, hits give high values. On the technique in general: A reporter such as luciferase makes a cellular process visible.
For the compound `Clc1ccc(-c2nc(-c3ccccn3)no2)cc1Cl`, the inhibition (as a rule, the drop in the measured response relative to a control, in per cent) is -69.5%.

With `CCCCCCc1cc2cc(C(=O)Nc3ccccc3)c(=O)oc2cc1O`, the inhibition was 34.1%. With `N#Cc1c(N2CCCC(O)C2)nc(N)c2c(N)nc3c(c12)CC(=O)N3C12CC3CC(CC(C3)C1)C2` (configuration not stated) the figure was 72% (active); with `CCOC(=O)C1CCN(C(=O)CCc2c(C)nc3ncnn3c2C)CC1`, 2.5%. As to `N/C(=N\O)c1cccc(CS(=O)(=O)c2ccccn2)c1`, the inhibition is -7.5%. Turning to `Cc1cnc(CN(C)Cc2nc(Cc3cccc(C(F)(F)F)c3)no2)[nH]1`, the inhibition is -15.7%. Consider `O=C(NCc1ccco1)c1ccc(Cl)c(S(=O)(=O)Nc2ccccc2)c1`, for which the inhibition is -15%. The same measure for `COc1ccc(CCC(=O)O)cc1OC`: -2.3%. With `C=CCOc1ccccc1CNc1cccc(F)c1` the figure was 2.1%; with `Cc1cccc(CS(=O)(=O)c2ncc(Cl)c(C(=O)NCc3ccc4c(c3)OCO4)n2)c1`, 70.3% (active). Take `O=S(=O)(c1cccc(-n2cnnn2)c1)N1CCOCC1`: the inhibition was -8.4%. With `CCCCCC1=NN2C(=O)CC(=O)N=C2S1`, the inhibition is 11.6%. With `COc1ccc(OC)c(NC(=O)c2cc(-c3cc(C)ccc3O)n[nH]2)c1` the figure was 3.5%; with `COc1cc2c(cc1OC)C(c1ccccc1)N(C(=O)CCl)CC2` (configuration not stated), 43.6%; with `Cc1nc2ccc(S(=O)(=O)Nc3cccc(-c4nc5cccnc5s4)c3C)cc2s1`, -33.3%.

In the case of `CN(CC(=O)Nc1ccc(Cl)c(C(F)(F)F)c1)C(=O)CC1Sc2ccccc2NC1=O` (configuration not stated), the inhibition was -18.8%. With `Cc1ccc(-c2nn(C)c(=O)c3ccccc23)cc1CNC(=O)Cn1nc(-c2ccccc2)c2ccccc2c1=O` the figure was 12.8%.

`Cc1c(OCC(=O)NCCCn2ccnc2)ccc2c3c(c(=O)oc12)CCC3`: the inhibition was -17.1%. In the case of `Nc1nc(CSCc2ccccc2)nc(N2CCOCC2)n1`, the inhibition is 2%.

Regarding `COc1ccc(Cl)cc1NC(=O)N(C)Cc1c(C)nn(C)c1C`, the inhibition was -24.6%. For the compound `COc1ccc2[nH]cc(/C=N/NS(=O)(=O)c3ccc(C)cc3)c2c1`, the inhibition is 44% (active). With `O=C1CC(N2CCN(c3ccc(O)cc3)CC2)C(=O)N1c1ccc2c(c1)OCO2` (configuration not stated) the figure was -26.7%.

Take `COc1cc(NC(=O)/C=C/c2ccccc2[N+](=O)[O-])cc(OC)c1`: the inhibition was -36.1%.

For the compound `CCCCCCS(=O)Cc1ccccc1` (configuration not stated), the inhibition is -9.9%. Regarding `COc1ccc(C(=O)C/C(=C\C(=O)c2ccc(C)cc2)c2ccccc2)cc1`, the inhibition is 71.2% (active). Regarding `S=c1sc2c(N3CCN(Cc4ccccc4)CC3)ncnc2n1-c1ccccc1`, the inhibition was -6.8%. Take `COc1ccc(C(=O)Nn2c(SCC(=O)NCC3CCCO3)nc3ccccc3c2=O)cc1` (configuration not stated): the inhibition was 64.6% (active). In the case of `O=C(NC1CCCC1)C(c1ccc(F)cc1)N(C(=O)c1csnn1)c1ccccc1` (configuration not stated), the inhibition is -27.7%.

Regarding `CC(Cl)C(=O)c1ccc2c(c1)CCN2C(=O)C1CC1` (configuration not stated), the inhibition is 43.8%.

With `O=C(CCS(=O)(=O)c1cc2c(cc1Cl)NC(=O)CO2)NCc1ccc(F)cc1`, the inhibition was -25.6%.

`CCOc1ccc(NC(=O)CS(=O)CC(=O)N(CC(=O)NC(C)(C)C)C2CCCC2)cc1` (configuration not stated): the inhibition was -23.1%. Turning to `O=C1CC(c2ccc(F)cc2)c2cc3c(cc2N1)CCC3` (configuration not stated), the inhibition was 28.6%.

In the case of `CC(c1ccco1)N(C(=O)C12CC3CC(CC(C)(C3)C1)C2)c1ccccn1` (configuration not stated), the inhibition was 31.7% (active). Take `S=c1[nH]nc(C23CC4CC(CC(C4)C2)C3)n1Cc1ccco1`: the inhibition was 1.2%. Take `COc1ccc2c(c1)c(CC(=O)Nc1ccc(C)cc1)c(C)n2C(=O)c1ccc(Cl)cc1`: the inhibition is 24.5%. The same measure for `COc1cc(SC)ccc1C(=O)Nc1cccc(C)n1`: -70%; for `COc1cc(NC(=O)c2ccc([N+](=O)[O-])o2)ccc1NC(=O)c1cccs1`: 9.1%. Consider `C/C(=N/Nc1ncc(C(F)(F)F)cc1Cl)c1ccncc1`, for which the inhibition was -9%. The same measure for `CSc1cccc(NC(=O)CCn2c(=O)c3cccn3c3cccnc32)c1`: -16.4%.

With `O=c1c2cc(Br)ccc2nc(-c2ccccc2)n1O`, the inhibition was 6.1%.

On to `Oc1ccc(/C=N/NC(=S)N2CCOCC2)cc1`, for which the inhibition is 4.2%.

For the compound `CCOC(=O)C1(Cc2ccccc2C)CCCN(C(=O)c2ccnn2C)C1` (configuration not stated), the inhibition was -17.1%. Consider `COc1ccc(CSc2nc(CSC)cc(N3CCOCC3)n2)cc1`, for which the inhibition is 7.8%. `C/C(=N\NC(=O)c1ccc2ccccc2c1)c1cccs1`: the inhibition was -67.5%. In the case of `COc1ccc(C(=O)Nc2cc(-c3nn4c(C)nnc4s3)ccc2C)cc1`, the inhibition is -18.2%.

For `O=C(COc1ccccc1)Nc1ccccc1NS(=O)(=O)c1cccs1`, the inhibition was 15.4%. The same measure for `CC(=O)N/C(=C/c1ccccc1)C(=O)N1CCCCC1`: -19.2%; for `COc1ccccc1/C(O)=C(\C#N)c1nc2ccccc2[nH]1`: 5.5%. With `O=S(=O)(c1ccccc1)N1CCC2(CC1)OCCO2`, the inhibition is -41.5%. Consider `O=C(Nc1ccc(-c2n[nH]c(=S)o2)cc1)c1ccccc1Cl`, for which the inhibition is -4.7%. On to `COc1cc(NC(=O)c2ccccc2)c(OC)cc1Cl`, for which the inhibition was -16.7%. With `CC(C)(C)C1=C(C#N)C(c2cccnc2)C(C#N)=C(N)O1` (configuration not stated) the figure was 19.8%. Consider `Cc1ccc(Cn2c3ccccc3c3cn[nH]c(=O)c32)cc1`, for which the inhibition was 59.1% (active). Turning to `COc1ccc(C2C(C(=O)c3sc(C)nc3C)=C(O)C(=O)N2CCN(C)C)cc1` (configuration not stated), the inhibition was -18.4%. Consider `Cc1[nH]n(-c2ccccc2)c(=O)c1/C=N/N1C(=O)c2cccc3cccc(c23)C1=O`, for which the inhibition was -49.6%. The same measure for `CC1=CC(=C2C(=O)c3ccccc3C2=O)C=C(C)N1C`: -1.3%. Take `COc1ccc(C)cc1N(C(=O)c1ccc(C#N)cc1)C1=NC(C)(C)CS1`: the inhibition was -8.3%.

On to `CN1CC(=O)N(CC(=O)Nc2cc(Cl)cc(Cl)c2)C1=O`, for which the inhibition is -17.3%. Take `CCOC(=O)C1CCN(S(=O)(=O)c2ccc3c(c2)CCN3C(C)=O)CC1`: the inhibition was 6.1%.

With `COc1ccccc1CNC(=O)CSc1n[nH]c(N)n1`, the inhibition is -8.6%. With `COc1ccc(NC(=O)c2cc([N+](=O)[O-])ccc2O)cc1`, the inhibition is 99.1% (active). As for `N/N=c1\sc2ccccc2n1-c1ccccc1`, the inhibition was 2.6%.

Consider `CCOC(=O)C1=C(Cc2ccc(OC)cc2)C(=O)c2ccccc2C1=O`, for which the inhibition was 3.6%.

Regarding `Oc1ccccc1/C=N/NC(=S)NC1CC2C=CC1C2` (configuration not stated), the inhibition was -1.4%. The same measure for `CC(C)(C)NC(=O)N1CCCN(c2ccc(C(F)(F)F)cn2)CC1`: -7.3%; for `Cc1ccc2c(Cl)c(C(=O)Nc3cc(C)on3)sc2c1`: -79.3%.

`CCOc1ccc(CN2CCC(Cc3ccccc3)CC2)cc1`: the inhibition is -22.4%. Regarding `CC(=O)c1ccc(N2CCN(C(=O)C(=O)c3cn(CC(=O)N4CCCCCC4)c4ccccc34)CC2)cc1`, the inhibition was -25.9%. The same measure for `Cc1cc(C)nc(N/N=C/c2ccccc2OCc2ccccc2)n1`: -24.5%; for `COc1ccc(N=CC2=C(O)c3ccccc3C2=O)cc1`: 52.5%. On to `CCC(=O)Nc1cccc(C2=NOC3(C2)C[C@H](C(N)=O)N(C(=O)Cc2ccc([N+](=O)[O-])cc2)C3)c1` (some centres not stated), for which the inhibition is 0%.

As to `CN(C)S(=O)(=O)c1ccc(N2CCCC2)c(C(=O)Nc2ccccc2N2CCOCC2)c1`, the inhibition is -0.9%.

For the compound `COc1ccc(/C(N)=N/OC(=O)CC2CCCCC2)cc1OC`, the inhibition was -10.9%. For the compound `N#C/C(=C(/O)c1ccc(-c2cccc([N+](=O)[O-])c2)o1)c1nc2ccccc2s1`, the inhibition is 101% (active).

As to `O=C(Nc1ccc(Oc2cccnc2)cc1)C1CCN(Cc2ccc(F)cc2)CC1`, the inhibition is -7.5%.

As to `CCOc1ccc(NC(=O)NC(C)CC)cc1` (configuration not stated), the inhibition was 31.5% (active). For the compound `O=C(CN1C2=NCCN2c2ccccc21)c1ccc(Br)cc1`, the inhibition is 6.8%. Regarding `O=C(Cc1ccccc1)c1ccc2c(c1)OCCO2`, the inhibition is -43.1%. `O=C(NCc1ccccc1)C(=O)Nc1nc(C23CC4CC(CC(C4)C2)C3)cs1`: the inhibition is 89.4% (active).

Regarding `COc1ccc(O)c(-c2[nH]ncc2C(=O)c2ccccc2C)c1`, the inhibition was 26.5%.

Consider `C=CCN=C(NC#N)SCC(=O)NC(C)(C)C`, for which the inhibition is 1.5%. For `C/C(=N\N=C(/N)SC1CC(=O)N(c2ccccc2)C1=O)c1cccs1` (configuration not stated), the inhibition was 15.7%.

For the compound `COc1ccc(Cn2c3ccc(OC)cc3c3nc4ccccc4nc32)cc1`, the inhibition was -41.1%. Consider `COc1ccccc1/C=N/N(C(C)=O)c1nc(-c2ccc(F)cc2)cs1`, for which the inhibition was 9.4%.

Turning to `CC(C)CCNC(=S)Nc1ccc(Br)cc1`, the inhibition is -18.8%. With `CCN1CCN(C(=O)COCc2cc(-c3ccc4c(c3)OCO4)on2)CC1` the figure was -17.7%; with `Cc1ccc(C(=O)CSc2nnc(-c3ccccc3N)n2C)cc1`, 101% (active); with `O=C(Oc1ccc2ccc(=O)oc2c1)C1CCCCC1`, -28.4%.

For the compound `Cc1ccc(C(=O)COC(=O)c2ccc(-c3cnc4ccccc4n3)cc2)cc1C`, the inhibition was -22.2%. As for `COc1cc(/C=N/NC(=O)c2cnn3c(C)cc(-c4ccccc4)nc23)ccc1O`, the inhibition is 46.9%. On to `Nc1ccc(S(=O)(=O)Nc2nc3ccccc3o2)cc1`, for which the inhibition was -21.3%.

Consider `CCN(CC)S(=O)(=O)c1cc([N+](=O)[O-])ccc1NNC(=O)Nc1ccccc1`, for which the inhibition was -23.4%. `O=c1[nH]cnc2c1sc1nc(-c3ccccc3)c3c(c12)CCCC3`: the inhibition is 34.8%.

`COC(=O)CC1(C(=O)OC)Oc2ccc(Br)cc2C(=O)N1c1cc(Cl)cc(Cl)c1` (configuration not stated): the inhibition was -11.1%.

Turning to `Cc1ccnc(SCC(=O)n2c3c(c4ccccc42)CC(C)CC3)n1` (configuration not stated), the inhibition is 8.4%. With `Cc1ccc(C2C(=O)c3ccccc3C2=O)cc1`, the inhibition is -11%.

With `CC(C)(C)c1nc2cc(Cl)c([N+](=O)[O-])cc2o1`, the inhibition is -22.4%.
